# Activity calls are given as the source filed them. How the source made its calls: active means hit-call score of the fitted dose curve at least 0.9, where 1 is the maximum; inactive means score below 0.9.
# Experiment: APR_HepG2_MicrotubuleCSK_72hr: Apredica 72-hour HepG2 Assay for Microtubule CSK Stabilty (AID 2282919)
# Details: HepG2 microtubule cytoskeleton, high-content imaging, actives raise or lower the signal
# Method: APR_HepG2_72hr is a cell-based, multiplexed-readout assay that uses HepG2, a human liver cell line, with measurements taken at 72 hours after chemical dosing in a 384-well plate.APR_HepG2_MicrotubuleCSK_72hr is one of 10 assay component(s) measured or calculated from the APR_HepG2_72hr assay. It is designed to make measurements of protein conformation, a form of conformation reporter, as detected with fluorescence intensity signals by HCS Fluorescent Imaging technology.Data from the assay component APR_HepG2_MicrotubuleCSK_72hr was analyzed into 1 assay endpoint. This assay endpoint, APR_HepG2_MicrotubuleCSK_72hr, was analyzed with bidirectional fitting relative to DMSO as the negative control and baseline of activity. Using a type of conformation reporter, measures of protein for gain or loss-of-signal activity can be used to understand the signaling at the cellular-level. Furthermore, this assay endpoint can be referred to as a primary readout, because this assay has produced multiple assay endpoints where this one serves a signaling function. To generalize the intended target to other relatable targets, this assay endpoint is annotated to the cell morphology intended target family, where the subfamily is cell conformation.
# Cells were treated with dimethyl sulfoxide (DMSO) as a solvent control at a final concentration of 0.5% v/v or with compounds in DMSO with a resulting final DMSO concentration of 0.5% v/v. Compound treatment was done at concentrations of 0.39, 0.78, 1.56, 3.12, 6.24, 12.5, 25, 50, 100, and 200 uM in duplicate on each plate. Cells were treated with compounds for 1, 24, or 72 hr. Carbonyl […] m-chloro-phenylhydrazone (CCCP) and taxol were used as positive controls for mitochondrial function and cytoskeletal stability, respectively; DMSO served as the negative control for this experiment. Cells were fixed by the direct addition of 50 uL formaldehyde in Hank's Balanced Salt Solution (HBSS) to a final concentration of 3.7%. After incubation in the fixation medium for 30 min at room temperature (293-298 K), cells were rinsed twice with HBSS and treated with cell permeabilization buffer (16 uL of 0.5% Triton X-100) for 10 min at room temperature (293-298 K) before labeling. For mitochondrial membrane potential and mitochondrial measurements, pre-fixed cells were incubated with 50 uL of MitoTracker Red CMXRos (Invitrogen) at a concentration of 250 nM for 30 min before fixation. In the remaining cases, post-fixed cells were labeled by incubation with a multiplexed mixture of primary antibodies in HBSS for 60 min at room temperature (293-298 K) to detect immunoreactivity of c-Jun (1:500), phospho-histone H3 (1:100), phospho-histone H2A.x (1:200), p53 (1:400), alpha-tubulin (1:200) and Hoechst 33342 (2 ug/mL). Cells were labeled for multiplexed imaging on two separate plates: a) Hoechst 33342, MitoTracker Red, phospho-histone H3, and alpha-tubulin, and b) Hoechst 33342, phospho-histone H2A.x, and c-Jun. A final rinse with HBSS (50 uL) was performed before analysis. The primary and secondary antibodies for the proteins were phospho-histone H3 (rabbit anti-phospho-histone H3 and FITC-donkey anti-rabbit IgG), phospho-histone H2A.x (mouse anti-phospho-histone H2A.x and FITC-donkey anti-mouse IgG), c-Jun (rabbit anti-phospho-c-Jun and Cy3-donkey anti-rabbit IgG), p53 (sheep anti-p53 and Cy5-donkey anti-sheep IgG), alpha-tubulin (mouse anti-alpha-tubulin and Cy5-donkey anti-mouse IgG). These antibodies are available as the CellCiphr HepG2 assay kit (Millipore).Digital images of each well were captured using a Cellomics ArrayScan VTI (Thermo Scientific Cellomics) (0.8 NA objective, 0.63x optical coupler, and XF-93 filter set) at 20x magnification. The images were acquired using the autofocus feature of the ArrayScan instrument, which entails the following steps. First, the camera focuses on channel 1 (Hoechst 33342), where nuclei are identified. Second, a Z offset of 1 um is used for capturing mitochondria (MitoTracker Red). […]
SMILES,outcome,AC50
CCCCCCCCCCCC(=O)OC,inactive,
O=C(OCCCCCOC(=O)c1ccccc1)c1ccccc1,inactive,
O=c1c(O)c(-c2ccc(O)c(O)c2)oc2cc(O)cc(O)c12,inactive,
CC1=C(/C=C/C(C)=C/C=C/C(C)=C/CO)C(C)(C)CCC1,inactive,
C=CCOC(=O)c1ccccc1C(=O)OCC=C,inactive,
CC1(C)CC(N=C=O)CC(C)(CN=C=O)C1 (stereo not given),inactive,
CC(C)c1ccc(C(=O)N=C(N)N)cc1S(C)(=O)=O,inactive,
CNCc1cc(F)ccc1Oc1ccc(Cl)c(Cl)c1,inactive,
Clc1cc(Cl)c(Cl)cc1Cl,inactive,
CNC(=O)[C@H]1O[C@@H](n2cnc3c(NCc4cc(Cl)ccc4OCc4cc(C)no4)ncnc32)[C@H](O)[C@@H]1N,inactive,
O=[N+]([O-])C(CO)(CO)CO,inactive,
CCCCN(CCCC)CCCC,inactive,
CC=Cc1ccc(O)c(OC)c1,inactive,
Cc1oc(-c2ccccc2)nc1CCOc1cccc2c1ccn2CCC(=O)O,inactive,
Cc1cc(=O)[nH]c(=S)[nH]1,inactive,
O=c1[nH]cc(F)c(=O)[nH]1,inactive,
NC(=O)Cn1c(=O)cc(CCN2CCN(c3nccc4sccc34)CC2)c2ccc(F)cc21,inactive,
COc1cccc2c1C(=O)c1c(O)c3c(c(O)c1C2=O)C[C@@](O)(C(=O)CO)C[C@@H]3O[C@H]1C[C@H](N)[C@H](O)[C@H](C)O1,,0.7 µM (active)
O=C(O)Cc1ccccc1Nc1c(Cl)cccc1Cl,inactive,
Cc1c(C(=O)O)c(O)cc2c1C(=O)c1c(O)c([C@@H]3O[C@H](CO)[C@@H](O)[C@H](O)[C@H]3O)c(O)c(O)c1C2=O,inactive,

SMILES,outcome,AC50
CCCCC(CC)COC(=O)CC(C(=O)OCC(CC)CCCC)S(=O)(=O)O (stereo not given),inactive,
CCNc1cccc(C)c1,inactive,
Cc1ccc(Cl)cc1,inactive,
COCCOCCOC,inactive,
CCOC(=O)C(C)(C)Oc1ccc(Cl)cc1,inactive,
Cc1nc(-c2ccc3c(c2)CCN(CCC2CCC(NC(=O)/C=C/c4ccc(F)cc4)CC2)CC3)no1 (stereo not given),inactive,
Cc1ccc2ncccc2c1,inactive,
COc1cc(-c2nc(NC(=O)c3cc4cc(C)cc(C)c4n3CC(=O)O)sc2CCC2CCCCC2)c(OC)cc1Cl,,25.2 µM (active)
COc1cc(S(=O)(=O)O)c(C)cc1N=Nc1c(O)ccc2cc(S(=O)(=O)O)ccc12,inactive,
Cc1ccc(C)c(O)c1C,inactive,
CCCCc1ccc2c(n1)[C@@H](c1ccc(OC)cc1C[C@H](C)C(=O)O)[C@H](C(=O)O)[C@H]2c1ccc2c(c1)OCO2,inactive,
CN1CCN(Cc2cc(-c3ccc4[nH]c(=O)oc4c3)co2)[C@@H](c2ccc(F)cc2)C1,,73.2 µM (active)
CCOC(=O)CCC(=O)OCC,inactive,
Cc1cccc(C)c1O,inactive,
Oc1ccc2ccccc2c1N=Nc1ccccc1,inactive,
C[Si]1(C)O[Si](C)(C)O[Si](C)(C)O[Si](C)(C)O1,inactive,
NCC1(Cc2noc(=O)[nH]2)CCCCC1,inactive,
COc1ccc(S(=O)(=O)N2C(=O)[C@@](c3ccccc3OC)(N3C[C@H](O)C[C@H]3C(=O)N(C)C)c3cc(Cl)ccc32)c(OC)c1,inactive,
COc1cc(/C=C/C(=O)CC(=O)/C=C/c2ccc(O)c(OC)c2)ccc1O,,15.9 µM (active)
Cc1ccc(N(C)C)cc1,inactive,
